From PubChem
Sampled rows, rich in hits. Any-hit rate of the full collection: about 4.6%.
ADAM10 inh – human ADAM10 inhibitors, primary screen, biochemical, QFRET, HTS; inhibition, % at 7 µM; actives 0.62% (n = 370,000); AID 720582, 2013; recombinant ADAM10, EDANS/DABCYL FRET peptide cleavage, 3 h;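 active = inhibition above a per-campaign cutoff equal to the mean of compounds falling between control-based bounds plus 3 SD, cut at about 20% in these data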;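 note: 0% = DMSO wells while the 100% control is not disclosed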
Target sequence (O14672 214-748 limits assumed): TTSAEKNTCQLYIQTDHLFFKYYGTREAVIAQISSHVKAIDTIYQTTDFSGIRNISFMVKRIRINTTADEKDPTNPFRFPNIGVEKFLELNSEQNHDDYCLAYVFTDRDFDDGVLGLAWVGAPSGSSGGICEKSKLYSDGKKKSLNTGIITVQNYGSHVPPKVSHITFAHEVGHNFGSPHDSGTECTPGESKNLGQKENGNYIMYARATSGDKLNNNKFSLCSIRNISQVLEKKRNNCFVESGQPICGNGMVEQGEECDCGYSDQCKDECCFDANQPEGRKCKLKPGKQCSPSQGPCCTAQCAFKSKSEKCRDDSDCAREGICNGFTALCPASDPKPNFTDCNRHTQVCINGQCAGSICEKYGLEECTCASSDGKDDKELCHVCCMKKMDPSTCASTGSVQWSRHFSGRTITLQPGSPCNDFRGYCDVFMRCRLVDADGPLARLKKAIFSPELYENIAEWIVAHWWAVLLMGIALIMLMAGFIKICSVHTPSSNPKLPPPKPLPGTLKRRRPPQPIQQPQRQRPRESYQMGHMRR
FAS-TE inh – FAS thioesterase domain inhibitors, primary screen, biochemical, fluorescence intensity, uHTS. Fatty acid synthase (Homo sapiens), P49327. recombinant FAS-TE, OMFH fluorogenic substrate, fluorescence endpoint. inhibition, % at 15 µM. actives 0.67% (n = 360,000). AID 602261, 2012;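 active = compounds whose normalised, plate-corrected inhibition of enzyme fluorescence in the single-dose primary screen is 50% or more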;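 note: 0% = DMSO with enzyme and 100% = substrate without enzyme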
ADAM17 inh – ADAM17 inhibitors, primary screen, biochemical, QFRET; Disintegrin and metalloproteinase domain-containing protein 17 (Homo sapiens), P78536; recombinant ADAM17, EDANS/DABCYL FRET peptide cleavage; inhibition, % at 6.95 µM; actives 0.83% (n = 370,000); AID 720648, 2013;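 active = inhibition above the mean of compounds lying between control limits plus 3 SD, set per campaign, cut at about 8.5% in these data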;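 note: 0% = DMSO-only wells as the low control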
proKLK7 act – proKLK7 zymogen activators, primary screen, biochemical, fluorescence intensity; purified proKLK7, EDANS-DABCYL substrate fluorescence; 100% is mature enzyme control, 0% vehicle; activation, % at 7 µM; Kallikrein-7 (Homo sapiens), P49862; AID 652039, 2013; actives 0.9% (n = 370,000);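 active = activation above the mean of all tested compounds plus 3 SD, computed per campaign excluding outliers beyond control limits, cut at about 13% in these data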
NR3A LBD binder – binders of NR3A ligand-binding domain, primary screen, biophysical, differential scanning fluorimetry, uHTS; Glutamate receptor ionotropic, NMDA 3A (GRIN3A) ligand-binding domain; NR3A LBD differential scanning fluorimetry, Tm shift; 0% = protein alone, 100% = glycine-bound protein; Tm shift relative to glycine control, % at 25 µM; actives 2.5% (n = 340,000); AID 1259313, 2017;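 active = melting temperature shift of at least 10% of the positive control shift, at one fixed dose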
ADAM10 counter – ADAM10 inhibitors, counter-screen for ADAM17 exosite inhibitor project, biochemical, FRET, human ADAM10. shares compounds with ADAM17 inh. recombinant ADAM10, EDANS/DABCYL FRET peptide cleavage, 3 h. inhibition, % at 6.95 µM. actives 47% (n = 2,900). AID 743256, 2014;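 active = mean inhibition over the triplicate runs exceeds the activity threshold set in the earlier primary screen, cut at about 20% in these data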;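 note: 0% = DMSO wells and 100% = marimastat wells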
ADAM17 confirm – ADAM17 inhibitors, hit retest, confirmation, biochemical, QFRET peptide cleavage; shares compounds with ADAM17 inh; recombinant ADAM17, EDANS/DABCYL QFRET peptide cleavage; actives 65% (n = 2,900); inhibition, % at 6.95 µM;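 active = mean inhibition across replicates above the hit cutoff set in the primary screen, cut at about 8.5% in these data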;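 note: 0% = DMSO wells and 100% = marimastat wells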
The depositor's hits bear a star; . = not tested or not shown.

SMILES	ADAM10 inh	FAS-TE inh	ADAM17 inh	proKLK7 act	NR3A LBD binder	ADAM10 counter	ADAM17 confirm
COC(=O)c1cccc(N2C(=O)C[C@](Sc3ccc(OC)cc3)(C(=O)N3CCOCC3)[C@H]2c2ccc(OC)cc2)c1	17.5	.	13.6*	0.9	.	16.6	8.6
O=C(CSc1nc2ccccc2[nH]1)N1c2ccccc2Sc2ccccc21	9.9	12.1	12.2*	0.6	-2.0	23.6*	14.2*
COC(=O)c1cc2c(c3c4cc(F)ccc4n(S(=O)(=O)c4ccc(C)cc4)c13)C(=O)N(Cc1ccccc1OC)C2	-2.7	.	-4.8	-0.6	.	.	.
O=C(Cc1cccs1)Nc1nc(-c2ccc(F)cc2F)cs1	16.1	31.9	14.1*	-0.4	2.0	18.5	10.7*
COc1ccc(-c2csc3ncnc(N4CCN(c5ccccc5)CC4)c23)cc1	8.6	28.7	-3.7	0.7	-5.3	.	.
CN(C)S(=O)(=O)c1ccc(/C(O)=C2/C(=O)C(=O)N(Cc3cccnc3)C2c2ccco2)cc1 (stereo not given)	0.4	-6.3	12.3*	0.0	1.8	3.0	2.1
CSc1ccccc1NC(=O)COC(=O)c1ccccc1Cc1ccccc1	6.2	40.1	4.1	0.1	1.9	.	.
O=C(C(=O)N(Cc1ccccc1)Cc1ccccc1)c1c(-c2ccccc2)[nH]c2ccccc12	22.0*	26.9	10.9*	-3.6	6.5	41.9*	22.4*
O=C(COC(=O)CNS(=O)(=O)c1cccc(Br)c1)Nc1ccccc1Sc1ccccc1	15.2	-7.0	9.9*	-0.4	1.4	26.5*	14.5*
Clc1ccccc1C(c1nnnn1Cc1ccco1)N1CCN(Cc2ccco2)CC1 (stereo not given)	12.7	4.5	9.2*	0.4	-0.4	-14.8	-0.6
COc1ccccc1C(=O)NCC(=O)NC(C)CCc1ccccc1 (stereo not given)	-6.9	-3.2	9.2*	-0.8	0.1	3.4	4.7
CCCOC(=O)c1ccc(Oc2cn[nH]c2-c2ccc(OCC)cc2O)cc1	7.6	-175.8	9.8*	0.4	15.9*	17.2	12.1*
Cc1ccc(/C=N/NC(=O)C2CC(=O)N(c3ccccc3)C2)s1 (stereo not given)	3.5	-10.8	10.2*	0.8	-8.3	-0.1	1.8
O=C(COC(=O)c1ccccc1Cc1ccccc1)Nc1ccc(SC(F)F)cc1	10.7	27.9	9.6*	0.6	19.1*	20.3*	13.6*
CCOc1ccc(NS(=O)(=O)c2cc(OC)ccc2OC)cc1	6.7	-1.8	0.0	-0.6	-12.6	.	.
CC(=O)Oc1ccc2c(=O)oc(-c3ccccc3)nc2c1	-11.2	7.0	-4.3	-0.9	1.4	.	.
Cc1ccc(CC2(c3ccccc3)NC(=O)NC2=O)cc1 (stereo not given)	-8.6	-2.7	18.1*	-0.7	2.9	-6.3	17.9*
CCOC(=O)C1C[C@@H](O)C=CC1=O (stereo not given in full)	-0.1	.	-3.5	.	.	.	.
COc1cccc(/C(O)=C/c2nc3ccc(C(=O)NCCc4cccc(C)c4)cc3[nH]c2=O)c1	-74.5	-11.8	-19.2	0.9	-3.2	.	.
Cc1ccc(-c2nn(-c3ccccc3)cc2/C=N/O)cc1	16.4	0.2	-0.7	0.3	-8.9	.	.
C[C@@H]1CN([C@H](C)CO)C(=O)c2cccc(NC(=O)Nc3ccc(C(F)(F)F)cc3)c2O[C@H]1CN(C)S(=O)(=O)c1cccs1	17.1	31.6	4.9	0.2	-1.4	.	.
CC(=O)Nc1ccc(NC(=O)C2Cc3c(-c4cccc(C(C)=O)c4)ccnc3O2)cc1 (stereo not given)	-10.5	-9.1	-1.3	0.1	.	.	.
O=C(NCCCc1ccccc1)OC1CC2CC1[C@H]1CCCCN1[C@H]2Cc1ccccc1 (stereo not given in full)	-2.1	.	-3.3	0.1	.	.	.
O=C(N[C@H](Cc1ccccc1)C(=O)NCC1CCCCC1)[C@H]1O[C@@H](n2ccc(=O)[nH]c2=O)[C@H](O)[C@@H]1O	-12.9	.	-0.8	0.2	.	.	.
